Tested on: PPARg:RXRa 270nM:90nM, anti-RXR (NR concentration 270 nM, RXRa partner concentration 90 nM)
Assay: PBM binding z-score (relative to random genomic background probes); higher = stronger binding; sequences stand for … in GC…GCGATTGACAGCGTAGAATGAAGG
How it was run: (§1)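 Probes were double-stranded and carried 34-nt variable regions with direct-repeat seeds, single-nucleotide variants, half-site ablations and random human genomic background sequences, printed on custom Agilent 4×180K protein-binding microarrays. Arrays were incubated 1 h with ligand-free nuclear receptor dimers in PBS pH 7.4, 2% milk, 0.02% Triton X-100, 1 mM DTT, 0.2 mg/mL BSA and 0.4 mg/ml salmon testes DNA. Antibodies against each partner (one per run) detected binding, and scanned fluorescence was regression-normalized. Binding z-scores use the random background probes as reference.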

Sequence | PBM binding z-score
CCTTACGGGACACTGACAGGTTATAGCATTTGGA | -0.397
AGAACGAGGGCAATGAGTTGAGAGCACGGGTGGC | 1.17
CCTGCTAGGTCAATGGTCGGCTAAAGCAGCTCGC | 4.34
CCGACTGGGGCTAAGGTTACCATACTCAGTACGA | 5.55
CTTCCAAGGTCAATGCTAGGTCAGTGAAAGCATT | 4.73
CATACTGGGCCAAAGGTCATTGATTCCAATGCTC | 10.1
AGAACGAGGGCACGCTGAGTTGCTAGCAGAGTAG | 1.6
CCTCGGAGGACCACAGGAGGTCAGAGCTGCCAGA | 0.0668
AGTCAAAGTTCAGGACGAGGTTACGTAAAGCACG | 4.89
TCTAGTTGGTCACGGACGTCACACACGACGGGTA | 1.59
TAGCCTAGGTCATTGCGCCAGTATAGTACGCATC | 2.49
TCTTTTAGATCAAGCAGGTTAAGAAAGCCTGAGT | 1.68
CATACAGGGTCAGCTAGGCCACAGTAGGGACGGC | 3.32
GCTAGTTGGTCAGTAAAAGGTCACACGCCGGTCG | 4.66
ACAGACAAGTGAGTGAAGGTAACTCAGCTGGACG | -0.0179
CCTACTGGGCCATTCAGAGGTCTTTGATCATATG | 0.437
CCGACTGGGGTAGAAAGGTTACCATACCATCCGG | 3.63
CCGACTGGGGCATAAGGTTAGCATAAGCCAGCCC | 2.32
CGTCAAAGTTCCACTAAGGTAACGTAAAGCACGC | 0.573
CCGACTGGGGCAGATAGGTTACCATACCATCCGG | 0.44

Sequence | PBM binding z-score
CATACAGGGTCAGCTAGGCGAGAGTAGGGACGGC | 2.91
GGAACGAGGGCAAGTTGATCGCAGAGTTTGATGG | 0.878
ACAGACAGGTGATGAAGCTAACTCAGGCTATCAT | -0.13
GCATATAGGTAATACAAGGTAAAAGTCCGATTGT | 0.607
TCTGGGAGGACACGAAAGGTCAGAGCTCGACATC | 2.81
CCGACTGGGGCAAAGTTACCATAACGCACAGCCA | 5
AGAATGAGGTTAAGATGAGGGAAACAGAATACAT | 2.24
ATATGTAGATTATCGGGTCATTCAGTTTGCGCAT | 1.77
TCATATTGGTAAAGGTGAAAGTCGAACGATATGA | 3.8
TCTCGGAGCACACGAAGGTCAGAGCTTTCCAGAG | 1.06
CAAACTAGGTCAAGAGATCAAAGTCCGCTTCCCG | 6.89
ATCGAAAGGTCGAGGGTGAGTATACCCACCCGAA | 4.25
CAGCCTAGGTCAGGGCCAGTATTGGAGGAACGTT | 0.87
ATCGAAAGGTCGAAGGTGAGTGTACCCACCCGAA | 4.69
CGAACTAGGTTAAGGACAGTGAATCTCCGCACGC | 2.74
TCATATAGGTAATACAGGTGAAAGCCGGCATCTA | 2.68
CCTGCTAGGTCATCGTCAGCTAATCTACAGTATG | 2.75
TCTTGGAGATCAACAGGAGGTTAAGAAAGATCGA | 1.23
GCGACTGGGGCAAAGCAGGTTACCATAAGGTTGG | 1.12
TAGCCTAGGTCATGGACCAGTATACCACGCGAAC | 3.32

Tested on: PPARg:RXRa 30nM:10nM, anti-RXR (NR concentration 30 nM, RXRa partner concentration 10 nM)
Assay: as above
How it was run: as §1

Sequence | PBM binding z-score
CCTTACGGGACACTGACAGGTTATAGCATTTGGA | 0.123
AGAACGAGGGCAATGAGTTGAGAGCACGGGTGGC | -0.064
CCTGCTAGGTCAATGGTCGGCTAAAGCAGCTCGC | 1.27
CCGACTGGGGCTAAGGTTACCATACTCAGTACGA | 4.41
CTTCCAAGGTCAATGCTAGGTCAGTGAAAGCATT | 1.5
CATACTGGGCCAAAGGTCATTGATTCCAATGCTC | 10.1
AGAACGAGGGCACGCTGAGTTGCTAGCAGAGTAG | 0.179
CCTCGGAGGACCACAGGAGGTCAGAGCTGCCAGA | -0.599
AGTCAAAGTTCAGGACGAGGTTACGTAAAGCACG | 2.32
TCTAGTTGGTCACGGACGTCACACACGACGGGTA | 2.77
TAGCCTAGGTCATTGCGCCAGTATAGTACGCATC | 0.591
TCTTTTAGATCAAGCAGGTTAAGAAAGCCTGAGT | 3.39
CATACAGGGTCAGCTAGGCCACAGTAGGGACGGC | 0.994
GCTAGTTGGTCAGTAAAAGGTCACACGCCGGTCG | 2.53
ACAGACAAGTGAGTGAAGGTAACTCAGCTGGACG | -0.202
CCTACTGGGCCATTCAGAGGTCTTTGATCATATG | -0.397
CCGACTGGGGTAGAAAGGTTACCATACCATCCGG | 1.08
CCGACTGGGGCATAAGGTTAGCATAAGCCAGCCC | 0.353
CGTCAAAGTTCCACTAAGGTAACGTAAAGCACGC | -0.0574
CCGACTGGGGCAGATAGGTTACCATACCATCCGG | -0.164

Sequence | PBM binding z-score
CATACAGGGTCAGCTAGGCGAGAGTAGGGACGGC | 0.767
GGAACGAGGGCAAGTTGATCGCAGAGTTTGATGG | -0.211
ACAGACAGGTGATGAAGCTAACTCAGGCTATCAT | -0.153
GCATATAGGTAATACAAGGTAAAAGTCCGATTGT | -0.0355
TCTGGGAGGACACGAAAGGTCAGAGCTCGACATC | 1.88
CCGACTGGGGCAAAGTTACCATAACGCACAGCCA | 3.18
AGAATGAGGTTAAGATGAGGGAAACAGAATACAT | 1.31
ATATGTAGATTATCGGGTCATTCAGTTTGCGCAT | 0.662
TCATATTGGTAAAGGTGAAAGTCGAACGATATGA | 3.95
TCTCGGAGCACACGAAGGTCAGAGCTTTCCAGAG | 1.04
CAAACTAGGTCAAGAGATCAAAGTCCGCTTCCCG | 4.87
ATCGAAAGGTCGAGGGTGAGTATACCCACCCGAA | 1.3
CAGCCTAGGTCAGGGCCAGTATTGGAGGAACGTT | -0.497
ATCGAAAGGTCGAAGGTGAGTGTACCCACCCGAA | 2.15
CGAACTAGGTTAAGGACAGTGAATCTCCGCACGC | 0.975
TCATATAGGTAATACAGGTGAAAGCCGGCATCTA | 3.73
CCTGCTAGGTCATCGTCAGCTAATCTACAGTATG | 0.439
TCTTGGAGATCAACAGGAGGTTAAGAAAGATCGA | 2.38
GCGACTGGGGCAAAGCAGGTTACCATAAGGTTGG | -0.898
TAGCCTAGGTCATGGACCAGTATACCACGCGAAC | 0.758
